Source: PubChem BioAssay (Tox21)
Results filed as inconclusive are left out. Entries that show only a call come without a potency. Active and inactive are the calls of the source. Calls come from the whole dose curve; as a rule, active = well fitted curve in the direction sought with a large enough effect in the repeat runs; inconclusive = weak or mixed curves; inactive = no such curve, though single readings can be large; an effect the other way counts as inactive or inconclusive.

Assay: qHTS RealTime-Glo MT Cell Viability Assay in HEK293 cells - 0 hour (AID 1224880); note: top concentration of the series differs between compounds; nearly all actives have a fitted effect of over 45% in size
Conditions: RealTime-Glo luminescence; series mostly up to 76.8 µM
Outline: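 Luminescence, which tracks viable cell number through reduction of the prosubstrate to a NanoLuc substrate, was read over continuous 37 C culture. Cells (600/well) were premixed with reagent and rested 5 h before 23 nL of compound in DMSO was pinned.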

SMILES	Potency	activity change, negative = cytotoxicity
O=C(NCC1CN(c2ccc(N3CCOCC3=O)cc2)C(=O)O1)c1ccc(Cl)s1 (stereo not given)	inactive	
CC(COCCO)OCCO (stereo not given)	inactive	
CCC(C)(C)CC	inactive	
CC[N+](C)(CC)CCOC(=O)C(O)(c1ccccc1)C1CCCCC1 (stereo not given)	inactive	
CN1CCC(N(Cc2cccs2)c2ccccc2)CC1	inactive	
C=C(C)C(=O)OCC	inactive	
C[N+]1(CC2COC(c3ccccc3)(C3CCCCC3)O2)CCCCC1 (stereo not given)	inactive	
NCCCN1CCOCC1	inactive	
CC(=O)[O][Al]	inactive	
NC(=O)C(c1ccccc1)(c1ccccc1)[C@@H]1CCN(CCc2ccc3c(c2)CCO3)C1	inactive	
CC(=O)[O][Al][O]C(C)=O	inactive	
CCCCOC(=O)CCCCCCCC(=O)OCCCC	inactive	
CCCCC(CC)COC(=O)CCCCCCCCC(=O)OCC(CC)CCCC (stereo not given)	inactive	
CN(C)CCOC(c1ccccc1)c1ccc(Br)cc1 (stereo not given)	inactive	
O=C(OCCCCCCOC(=O)c1ccccc1)c1ccccc1	inactive	
C[Si](C)(CCCN)O[Si](C)(C)CCCN	inactive	

SMILES	Potency	activity change, negative = cytotoxicity
CCC(C)O (stereo not given)	inactive	
Nc1cccc([N+](=O)[O-])c1	inactive	
NS(=O)(=O)c1ccc(N2CCCCS2(=O)=O)cc1	inactive	
Cc1ncc(CO)c(C=O)c1O	inactive	
OC[C@H]1O[C@@H](OCCc2ccc(O)cc2)[C@H](O)[C@@H](O)[C@@H]1O	inactive	
Nc1ccc([N+](=O)[O-])c(C(F)(F)F)c1	inactive	
O=C(O)c1nc(Cl)c(Cl)c(Cl)c1Cl	inactive	
C[C@@H](c1ncncc1F)C(O)(Cn1cncn1)c1ccc(F)cc1F (stereo not given in full)	inactive	
OC(C#CCN1CCCC1)(c1ccccc1)c1ccccc1	inactive	
CCC(Cl)CCC(Cl)C(Cl)CC(Cl)C(Cl)C(Cl)CCl (stereo not given)	inactive	
O=[N+]([O-])c1ccc(NCCO)c(OCCO)c1	inactive	
CC(CSC(=O)c1ccccc1)C(=O)N1C[C@@H](Sc2ccccc2)C[C@H]1C(=O)O (stereo not given in full)		-6.47% [at 15.8 µM] (inactive)
CCCCC/C=C\C/C=C\CCCCCCCC(=O)NC(C)c1ccccc1 (stereo not given)	inactive	
CN1Cc2cc(C(=O)N3CCC(C4CCNCC4)CC3)ccc2NC(CC(=O)O)C1=O (stereo not given)	inactive	
COC(C)(C)CCO	inactive	

Assay: A CellTox Green Cytotoxicity Assay to monitor cytotoxicity in HEK293 cells - 32 hour (AID 1224881); note: nearly all actives have a fitted effect of over 40% in size
Conditions: CellTox Green fluorescence; series mostly up to 76.8 µM
Outline: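 Fluorescence from a DNA-binding dye excluded by viable cells was measured repeatedly in the same HEK293 wells (600 cells/well) during continuous compound exposure at 37 C. Each assay gives one read point: 0, 8, 16, 24, 32 or 40 h.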

SMILES	Potency
O=C(NCC1CN(c2ccc(N3CCOCC3=O)cc2)C(=O)O1)c1ccc(Cl)s1 (stereo not given)	inactive
CC(COCCO)OCCO (stereo not given)	inactive
C=C(C)C(=O)OCC	inactive
C[N+]1(CC2COC(c3ccccc3)(C3CCCCC3)O2)CCCCC1 (stereo not given)	inactive
CC(=O)[O][Al]	inactive
CC(=O)[O][Al][O]C(C)=O	inactive
CCCCOC(=O)CCCCCCCC(=O)OCCCC	inactive
CCCCC(CC)COC(=O)CCCCCCCCC(=O)OCC(CC)CCCC (stereo not given)	inactive
CN(C)CCOC(c1ccccc1)c1ccc(Br)cc1 (stereo not given)	inactive
O=C(OCCCCCCOC(=O)c1ccccc1)c1ccccc1	inactive
C[Si](C)(CCCN)O[Si](C)(C)CCCN	inactive
CCC(C)O (stereo not given)	inactive
Nc1cccc([N+](=O)[O-])c1	inactive
NS(=O)(=O)c1ccc(N2CCCCS2(=O)=O)cc1	inactive
Cc1ncc(CO)c(C=O)c1O	inactive
OC[C@H]1O[C@@H](OCCc2ccc(O)cc2)[C@H](O)[C@@H](O)[C@@H]1O	inactive
CC(C)OC(=O)C(C)N(C(=O)c1ccccc1)c1ccc(F)c(Cl)c1 (stereo not given)	inactive
C[C@@H](c1ncncc1F)C(O)(Cn1cncn1)c1ccc(F)cc1F (stereo not given in full)	inactive
CCC(Cl)CCC(Cl)C(Cl)CC(Cl)C(Cl)C(Cl)CCl (stereo not given)	inactive
O=[N+]([O-])c1ccc(NCCO)c(OCCO)c1	inactive
CC(C)(O)c1ccc(CNC(=O)c2cccnc2Oc2ccc(F)cc2)cc1	inactive
CCCCC/C=C\C/C=C\CCCCCCCC(=O)NC(C)c1ccccc1 (stereo not given)	inactive
COc1cc2nc(N(C)CCCNC(=O)C3CCCO3)nc(N)c2cc1OC (stereo not given)	inactive
COC(C)(C)CCO	inactive
